Laboratory results as given in PubChem BioAssay.
Activity calls are given as the source filed them. Unless noted, no rule for the calls is given here.

Legend:
[1] = test system: Wnt5a (protein binding on small-molecule microarray); experiment: Wnt5a binders on small-molecule microarray, primary screen, biophysical, 635/667 nm fluorescence (AID 1142); details: 635 nm fluorescence, higher = more signal;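 also: fluorescence read at 667 nm with signal to noise per printed feature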
[2] = cell viability in Huh7 cells, primary screen, cytotoxicity control for HCV replication inhibitor project, CellTiter-Glo luminescence, basal, 48 h (AID 1143); details: Huh7 HCV replicon, higher = more signal, called active from +8 up or from −8 down;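 also: Huh7 hepatoma cells carrying a hepatitis C replication reporter with no stimulus; test concentration not given here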
[3] = P. aeruginosa biofilm formation inhibitors, primary screen, PAO1 strain, BacTiter-Glo luminescence, LB-PBS (AID 1144); details: 12 h, higher = more signal
[4] = CREB reporter modulators without forskolin, primary screen, cell-based, PC12, CRE-LacZ reporter, unstimulated (AID 1145); details: no forskolin, luminescence, 4.5 h, higher = more signal, called active from +8 up or from −8 down
[5] = CREB reporter modulators under forskolin, primary screen, cell-based, PC12, CRE-LacZ reporter, forskolin-stimulated (AID 1146); details: luminescence, 4.5 h, higher = more signal, called active from +8 up or from −8 down;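 also: PC12 cells with 6xCRE LacZ reporter stimulated by forskolin 10 µM; beta-galactosidase reporter signal reflecting CREB driven transcription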
[6] = biological target: Streptavidin (Streptomyces avidinii) (UniProt P22629); experiment: streptavidin binders on small-molecule microarray, primary screen, artefact control for SMM compound annotation, biophysical, 635/667 nm fluorescence (AID 1147); details: streptavidin binding, higher = more signal;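 also: signal reflects streptavidin binding to arrayed compounds as a control protein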
Sequence of Streptavidin (Streptomyces avidinii) (P22629 whole entry, looked up): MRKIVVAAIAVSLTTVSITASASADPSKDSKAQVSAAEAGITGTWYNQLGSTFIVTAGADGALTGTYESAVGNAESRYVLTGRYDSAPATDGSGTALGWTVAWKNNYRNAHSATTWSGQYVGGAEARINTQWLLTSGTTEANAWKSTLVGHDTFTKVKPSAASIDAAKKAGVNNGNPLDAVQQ

[7] = small-molecule binders of probe aInhba, primary screen, biochemical, small-molecule microarray, 635/667 nm fluorescence (AID 1148); details: higher = more signal;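 also: score merges 667nm spot fluorescence with signal-to-noise for antibody binding to printed compounds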
Torsin-1A (Homo sapiens) [8] = biological target: Torsin-1A (Homo sapiens) (UniProt O14656); experiment: torsin A binders from cell lysate, primary screen, small-molecule microarray, wild-type, 635/667 nm (AID 1149); details: COS7 hTOR1A-WT lysate, 635 nm fluorescence, higher = more signal
Sequence of Torsin-1A (Homo sapiens) (O14656 whole entry, looked up): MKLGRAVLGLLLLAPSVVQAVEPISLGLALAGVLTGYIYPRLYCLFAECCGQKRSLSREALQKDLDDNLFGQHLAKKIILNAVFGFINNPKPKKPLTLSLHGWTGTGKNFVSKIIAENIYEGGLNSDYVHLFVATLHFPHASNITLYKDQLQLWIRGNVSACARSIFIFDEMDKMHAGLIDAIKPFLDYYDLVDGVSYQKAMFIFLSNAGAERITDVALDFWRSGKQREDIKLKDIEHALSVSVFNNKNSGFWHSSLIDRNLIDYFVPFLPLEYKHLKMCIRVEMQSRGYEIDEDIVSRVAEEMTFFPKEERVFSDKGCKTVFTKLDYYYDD

Torsin-1A (Homo sapiens) [9] = biological target: Torsin-1A (Homo sapiens) (UniProt O14656); experiment: small-molecule binders of mutant TOR1A in lysate, primary screen, cell lysate, small-molecule microarray, COS7 lysate, 635/667 nm fluorescence (AID 1150); details: COS7 hTOR1A mutant lysate, 635 nm fluorescence, higher = more signal;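 also: score pools 667 nm emission and signal to noise measuring lysate protein binding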
[10] = test system: Sonic hedgehog protein (Shh); experiment: small-molecule binders of Shh protein, primary screen, biochemical, small-molecule microarray, 635/667 nm fluorescence (AID 1151); details: small-molecule microarray binding, 635 nm fluorescence; higher = more signal;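 also: Shh protein binding to compounds spotted on small-molecule microarray slides; score combines spot fluorescence intensity with signal-to-noise across triplicate slides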
[11] = E. coli DRC41 culture turbidity changes, primary screen, E. coli filamentation inducer project, strain DRC41, OD650, 48 h (AID 1152);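 also: E. coli MC1000 strain DRC41 lacking acrAB efflux pump and sulA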; details: E. coli DRC41 (acrAB sulA), higher = more signal, called active from +8 up or from −8 down
[12] = small-molecule binders of probe aLefty1, primary screen, biochemical, small-molecule microarray, 635/667 nm fluorescence (AID 1153); details: higher = more signal;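 also: score merges spot fluorescence with signal-to-noise ratio from the scanned slide images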
[13] = PSAC antagonists in infected red cells, primary screen, cell-based, P. falciparum Indochina, OD700, 1 h (AID 1154); details: P. falciparum Indochina infected RBC osmotic lysis, higher = more signal, called active from +8 up or from −8 down
[14] = PSAC antagonists in infected red cells, primary screen, cell-based, P. falciparum Indochina, OD700, 2 h (AID 1155);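 also: lysis reports solute entry through the parasite surface anion channel PSAC; channel blockers reduce lysis of infected cells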; details: P. falciparum Indochina infected erythrocytes, osmotic lysis OD700; higher = more signal, called active from +8 up or from −8 down
[15] = osmotic lysis modulators in infected erythrocytes, primary screen, PSAC antagonist project, cell-based, P. falciparum Indochina, OD700, 3 h (AID 1156); details: higher = more signal, called active from +8 up or from −8 down
[16] = PSAC antagonists in infected red cells, primary screen, cell-based, P. falciparum Indochina, OD700, 18 h (AID 1157); details: P. falciparum Indochina infected erythrocytes, osmotic lysis OD700, 18 h; higher = more signal, called active from +8 up or from −8 down
[17] = modulators of S6 phosphorylation in cells, primary screen, cell-based, A549, cytoblot, luminescence, serum-stimulated (AID 1158); details: A549 phospho-S6 cytoblot, 5 h, higher = more signal;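 also: serum-stimulated A549 lung adenocarcinoma cells; signal is phosphorylated S6 detected by cytoblot immunostaining with HRP secondary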
[18] = biological target: NADPH oxidase 2 (Homo sapiens) (UniProt P04839); experiment: NOX2-dependent H2O2 signal modulators, primary screen, NOX inhibitor project, cell-based, HEK293-NOX2, PMA-stimulated, Amplex Red fluorescence (AID 1159); details: 45 min, higher = more signal, called active from +8 up or from −8 down; also: test concentration not given here
Sequence of NADPH oxidase 2 (Homo sapiens) (P04839 whole entry, looked up): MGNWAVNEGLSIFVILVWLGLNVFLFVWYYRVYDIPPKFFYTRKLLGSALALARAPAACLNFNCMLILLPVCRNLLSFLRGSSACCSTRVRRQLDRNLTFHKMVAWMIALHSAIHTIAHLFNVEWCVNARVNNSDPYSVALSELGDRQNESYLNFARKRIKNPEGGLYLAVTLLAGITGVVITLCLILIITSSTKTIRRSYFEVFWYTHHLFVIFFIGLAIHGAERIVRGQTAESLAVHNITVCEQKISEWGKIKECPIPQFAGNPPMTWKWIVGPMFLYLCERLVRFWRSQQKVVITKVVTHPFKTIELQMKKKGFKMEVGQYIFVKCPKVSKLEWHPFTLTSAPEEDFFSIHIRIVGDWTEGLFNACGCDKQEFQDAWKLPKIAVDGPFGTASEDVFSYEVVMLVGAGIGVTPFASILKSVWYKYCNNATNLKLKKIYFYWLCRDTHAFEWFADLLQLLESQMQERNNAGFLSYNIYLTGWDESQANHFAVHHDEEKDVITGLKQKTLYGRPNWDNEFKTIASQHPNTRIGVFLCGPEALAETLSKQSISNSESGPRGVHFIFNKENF

[19] = biological target: NADPH oxidase 4 (Homo sapiens) (UniProt Q9NPH5); experiment: NOX4-dependent H2O2 signal modulators, primary screen, NOX inhibitor project, cell-based, HEK293-NOX4, tetracycline-induced, Amplex Red fluorescence (AID 1160); details: 45 min, higher = more signal, called active from +8 up or from −8 down
Sequence of NADPH oxidase 4 (Homo sapiens) (Q9NPH5 whole entry, looked up): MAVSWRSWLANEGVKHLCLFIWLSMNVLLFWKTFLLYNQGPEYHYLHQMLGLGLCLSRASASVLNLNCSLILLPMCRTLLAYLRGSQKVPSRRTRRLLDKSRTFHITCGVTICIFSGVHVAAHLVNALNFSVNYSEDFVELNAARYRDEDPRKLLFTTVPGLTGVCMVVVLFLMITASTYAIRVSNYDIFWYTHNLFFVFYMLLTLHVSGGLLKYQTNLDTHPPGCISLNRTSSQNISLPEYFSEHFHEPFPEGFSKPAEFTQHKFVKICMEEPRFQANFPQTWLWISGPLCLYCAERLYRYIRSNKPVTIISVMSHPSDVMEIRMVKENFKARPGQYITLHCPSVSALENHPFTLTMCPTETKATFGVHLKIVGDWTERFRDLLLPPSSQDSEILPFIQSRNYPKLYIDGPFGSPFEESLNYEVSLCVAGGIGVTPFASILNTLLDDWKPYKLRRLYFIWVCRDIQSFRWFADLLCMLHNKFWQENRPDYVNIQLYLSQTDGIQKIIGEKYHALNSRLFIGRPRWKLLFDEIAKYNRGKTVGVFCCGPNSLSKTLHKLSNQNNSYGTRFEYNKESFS

[20] = biological target: NADPH oxidase 5 (Homo sapiens) (UniProt Q96PH1); experiment: NOX5-dependent H2O2 signal modulators, primary screen, NOX inhibitor project, cell-based, HEK293-NOX5, Amplex Red fluorescence (AID 1161); details: HEK293-NOX5, ionomycin, 45 min, higher = more signal
Sequence of NADPH oxidase 5 (Homo sapiens) (Q96PH1 whole entry, looked up): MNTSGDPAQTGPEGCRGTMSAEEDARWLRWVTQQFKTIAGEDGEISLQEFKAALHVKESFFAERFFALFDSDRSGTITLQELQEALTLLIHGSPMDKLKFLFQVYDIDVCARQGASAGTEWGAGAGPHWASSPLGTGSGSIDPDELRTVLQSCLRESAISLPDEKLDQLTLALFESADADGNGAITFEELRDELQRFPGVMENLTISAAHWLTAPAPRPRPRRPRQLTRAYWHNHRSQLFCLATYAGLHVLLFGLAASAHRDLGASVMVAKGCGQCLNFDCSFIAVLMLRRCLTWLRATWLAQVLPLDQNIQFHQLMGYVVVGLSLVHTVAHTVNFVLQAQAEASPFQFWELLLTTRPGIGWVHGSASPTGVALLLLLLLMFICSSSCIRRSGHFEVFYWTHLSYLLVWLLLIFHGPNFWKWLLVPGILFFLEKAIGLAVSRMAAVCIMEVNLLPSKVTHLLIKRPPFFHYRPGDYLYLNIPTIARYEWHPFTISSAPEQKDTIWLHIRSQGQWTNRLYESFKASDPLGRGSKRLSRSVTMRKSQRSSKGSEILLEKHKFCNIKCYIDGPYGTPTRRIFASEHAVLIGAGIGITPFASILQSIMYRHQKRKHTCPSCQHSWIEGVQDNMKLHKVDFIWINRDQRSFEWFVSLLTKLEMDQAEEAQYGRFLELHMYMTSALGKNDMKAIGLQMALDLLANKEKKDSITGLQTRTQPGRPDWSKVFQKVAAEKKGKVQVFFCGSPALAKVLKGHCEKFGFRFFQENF

Row | SMILES | composite z-score [1] | z-score [2] | z-score [3] | z-score [4] | z-score [5] | composite z-score [6] | composite z-score [7] | composite z-score (Torsin-1A (Homo sapiens) [8]) | composite z-score (Torsin-1A (Homo sapiens) [9]) | composite z-score [10] | z-score [11] | composite z-score [12] | z-score [13] | z-score [14] | z-score [15] | z-score [16] | z-score [17] | z-score [18] | z-score [19] | z-score [20]
1 | CN(C)CCCC[C@@H]1NC(=O)[C@H]2C[C@@H](C(=O)NCCCCCCNC(=O)CS)[C@@H](c3ccc(O)cc3)N2C1=O | -0.261 | -0.898 (inactive) | -0.113 (inactive) | -1.21 (inactive) | -0.887 (inactive) | -1.05 | -0.224 | 1.13 | 0.753 | 1.92 | 0.446 (inactive) | 0.0048 | 2.46 (inactive) | 0.374 (inactive) | 1.84 (inactive) | 0.178 (inactive) | 0.469 | 1.35 (inactive) | 1.78 (inactive) | 1.52
2 | C#CCOC(=O)N[C@H](C=CCCCC)c1ccccc1 | -0.0582 | -0.342 (inactive) | -0.604 (inactive) | 0.197 (inactive) | 0.488 (inactive) | 0.335 | 0.0714 | 0.28 | 0.0584 | -0.13 | -0.288 (inactive) | 0.289 | 0.801 (inactive) | 0.852 (inactive) | 0.599 (inactive) | 0.715 (inactive) | -0.469 | 0.877 (inactive) | -0.194 (inactive) | -0.212
3 | CCOC(=O)C1=CCC(c2cccc(Cl)c2)O1 (stereo not given) | -0.0719 | -4.6 (inactive) | -1.23 (inactive) | -0.471 (inactive) | 0.0691 (inactive) | -0.164 | 0.0541 | 0.368 | 0.263 | -0.549 | -0.504 (inactive) | 0.152 | 14.9 (active) | 1.02 (inactive) | 0.75 (inactive) | -0.244 (inactive) | 1.61 | -4.41 (inactive) | -1.37 (inactive) | -3.51
4 | CO[C@H]1O[C@H](CO)[C@@H](OC(=O)Nc2ccc(C(F)(F)F)cc2)[C@H](OC(=O)Nc2ccccc2)[C@H]1OC(=O)Nc1ccccc1 | 0.71 | -5.9 (inactive) | -0.109 (inactive) | 3.11 (inactive) | -1.51 (inactive) | 1.22 | 0.3 | 0.386 | 0.183 | 1.2 | -1.41 (inactive) | 1.14 | 4.63 (inactive) | 1.22 (inactive) | -2.03 (inactive) | 0.887 (inactive) | 0.121 | -5.31 (inactive) | -1.39 (inactive) | -1.85
5 | C[C@@]1([C@@H](NC(=O)c2cccs2)c2ccc(-c3ccccc3)cc2)C[C@H]1C1CCCCC1 | -0.465 | -4.41 (inactive) | 0.141 (inactive) | 0.201 (inactive) | -0.169 (inactive) | -0.649 | -0.157 | -1.24 | -0.787 | -1.46 | -1.79 (inactive) | 0.371 | 1.41 (inactive) | -0.427 (inactive) | 1.13 (inactive) | -1.34 (inactive) | 2.17 | -4.07 (inactive) | -4.4 (inactive) | -1.59
6 | C[N+](C)(C)CCCC[C@@H]1NC(=O)[C@@H]2C[C@H](C(=O)NCCCCCNC(=O)CS)[C@H](c3cccc(OCCO)c3)N2C1=O | 0.623 | -0.192 (inactive) | 0.152 (inactive) | 0.688 (inactive) | 0.478 (inactive) | 0.0879 | 0.0636 | 0.628 | 0.186 | 1.38 | 0.724 (inactive) | -0.0061 | 3.64 (inactive) | 0.813 (inactive) | -1.78 (inactive) | 0.718 (inactive) | 0.596 | 1.54 (inactive) | 0.433 (inactive) | 0.711
7 | C=CC[C@]1(C(=O)NCC(O)CO)N=C(c2ccc(OCCCO)cc2)O[C@H]1c1ccccc1N=[N+]=[N-] (stereo not given in full) | 0.257 | -1.4 (inactive) | -0.323 (inactive) | 1.24 (inactive) | -0.652 (inactive) | 1.4 | 0.215 | 0.16 | 1.46 | -0.723 | 0.33 (inactive) | 0.658 | 34.3 (active) | 30.5 (active) | 2 (inactive) | 7.28 (inactive) | -0.33 | -0.357 (inactive) | 1.74 (inactive) | 0.781
8 | O=C1O[C@H](c2ccccc2)[C@H](c2ccccc2)N2[C@H]1[C@@H](C(=O)N1CCCCCCC1)[C@]1(C(=O)Nc3ccc(C#CCCO)cc31)[C@H]2c1ccc(OCCO)cc1 | 2.02 | -2.18 (inactive) | 0.278 (inactive) | -1.42 (inactive) | -0.757 (inactive) | 4.02 | 1.82 | 3.41 | 3.46 | 2.35 | 0.543 (inactive) | 3.09 | 10.3 (active) | 2.04 (inactive) | 1.21 (inactive) | 1.02 (inactive) | 0.456 | 1.11 (inactive) | 0.597 (inactive) | 1.25
9 | O=C1C2C=CC(C(O)c3cccc4ccccc34)N(Nc3ccccc3)C2C(=O)N1c1ccccc1 (stereo not given) | 0.336 | -1.3 (inactive) | -1.46 (inactive) | 0.429 (inactive) | -0.637 (inactive) | 0.595 | 0.0705 | 0.327 | 0.463 | 0.296 | -0.692 (inactive) | 0.528 | 8.49 (active) | 2.06 (inactive) | 0.214 (inactive) | 1.41 (inactive) | -0.594 | -0.627 (inactive) | -3.83 (inactive) | -3.17
